The record followed here is PubChem BioAssay (NCATS).

Experiment [1] in a line: qHTS of pediatric cancer cell lines to identify multiple opportunities for drug repurposing: Primary screen for Saos-2 cells (AID 1347097). For activity change, negative = cytotoxic: % is set by controls: 0 for no effect and ±100 for the full control effect. Note: nearly all actives have a fitted effect of over 40% in size. Note: potency is the fitted concentration of half-maximal effect. The method in brief: (§1)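 500-1,000 cells/well; 5 h pre-incubation 37 °C/5% CO2; compound pinned; 48 h; CellTiter-Glo, 15 min RT; luminescence. MIPE 11-pt from 0.78 nM, NPC 8-pt from 0.59 nM final. Bortezomib 2.3 µM final as positive control.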
(In general: In qHTS, concentration-response curves come from the screen itself.)

Experiment [2] in a line: qHTS of pediatric cancer cell lines to identify multiple opportunities for drug repurposing: Primary screen for NB1643 cells (AID 1347099).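 Note: plate controls were DMSO neutral control for no effect and bortezomib positive control for full effect; nearly all actives have a fitted effect of over 50% in size.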 In outline: as §1
Experiment [3] can be described thus: qHTS of pediatric cancer cell lines to identify multiple opportunities for drug repurposing: Primary screen for LAN-5 cells (AID 1347100).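 Note: plate controls were DMSO neutral control for no effect and bortezomib positive control for full effect.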 The method in brief: (§2)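 Cells (500-1,000/well) in growth media were settled 5 h at 37 degrees C, then given compounds for 48 h. Viability was read as CellTiter-Glo luminescence. Primary runs used MIPE at 11 points (0.78 nM-46 µM) and NPC at 8 points (0.59 nM-46 µM); follow-ups used 11 points.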

Experiment [4] is described as follows: qHTS of pediatric cancer cell lines to identify multiple opportunities for drug repurposing: Primary screen for BT-12 cells (AID 1347101).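 For activity change, negative = cytotoxic: plate controls were DMSO for no effect and bortezomib positive control for full effect.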 Note: nearly all actives have a fitted effect of over 25% in size. Note: potency is the fitted concentration of half-maximal effect. In outline: (§3)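 Cells (500-1,000/well) rested 5 h, then received compounds for 48 h; metabolically active cells were measured by CellTiter-Glo luminescence. Final concentrations spanned up to 46 µM (MIPE, 11-point) or 0.59 nM-46 µM (NPC, 8-point) in primary screens, 11-point in follow-ups.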

Experiment [5] in a line: qHTS of pediatric cancer cell lines to identify multiple opportunities for drug repurposing: Primary screen for Rh18 cells (AID 1347102). Note: % is set by controls: 0 for no effect and ±100 for the full control effect; nearly all actives have a fitted effect of over 65% in size. The method in brief:
as §2

The nature of experiment [6]: qHTS of pediatric cancer cell lines to identify multiple opportunities for drug repurposing: Primary screen for OHS-50 cells (AID 1347103).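 Note: plate controls were DMSO neutral control for no effect and bortezomib positive control for full effect; nearly all actives have a fitted effect of over 40% in size.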 In outline:
as §3

Experiment [7] can be described thus: qHTS of pediatric cancer cell lines to identify multiple opportunities for drug repurposing: Primary screen for RD cells (AID 1347104).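 For activity change, negative = cytotoxic: plate controls were DMSO for no effect and bortezomib for full effect.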 Note: nearly all actives have a fitted effect of over 55% in size. Note: potency is the fitted concentration of half-maximal effect. In outline:
as §1

Experiment [8] in a line: qHTS of pediatric cancer cell lines to identify multiple opportunities for drug repurposing: Primary screen for MG 63 (6-TG R) cells (AID 1347105). Note: % is set by controls: 0 for no effect and ±100 for the full control effect; nearly all actives have a fitted effect of over 50% in size. In outline:
as §1

A short description of experiment [9]: qHTS of pediatric cancer cell lines to identify multiple opportunities for drug repurposing: Primary screen for control Hh wild type fibroblast cells (AID 1347106).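 Note: series mostly up to about 46 µM; % is set by controls: 0 for no effect and ±100 for the full control effect; a drop in luminescence marks cytotoxicity and a rise apparent proliferation; nearly all actives have a fitted effect of over 55% in size.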 In outline: as §2
The nature of experiment [10]: qHTS of pediatric cancer cell lines to identify multiple opportunities for drug repurposing: Primary screen for Rh30 cells (AID 1347107). Note: series mostly up to about 46 µM; % is set by controls: 0 for no effect and ±100 for the full control effect; nearly all actives have a fitted effect of over 75% in size. In outline:
as §2

The nature of experiment [11]: qHTS of pediatric cancer cell lines to identify multiple opportunities for drug repurposing: Primary screen for Rh41 cells (AID 1347108).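 Note: series mostly up to about 46 µM; luminescence drop marks cytotoxic hits; nearly all actives have a fitted effect of over 70% in size.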 In outline: as §1
Experiment [12] is described as follows: qHTS of pediatric cancer cell lines to identify multiple opportunities for drug repurposing: Primary screen for SK-N-SH cells (AID 1347098).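 Note: DMSO served as neutral control and bortezomib at 2.3 µM as positive control; % is set by controls: 0 for no effect and ±100 for the full control effect; nearly all actives have a fitted effect of over 65% in size.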 The method in brief:
as §3

A short description of experiment [13]: qHTS of pediatric cancer cell lines to identify multiple opportunities for drug repurposing: Primary screen for U-2 OS cells (AID 1347096).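 Note: plate controls were DMSO wells for no effect and bortezomib positive control wells for full effect; nearly all actives have a fitted effect of over 50% in size.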 The method in brief: as §2
Experiment [14] in a line: qHTS of pediatric cancer cell lines to identify multiple opportunities for drug repurposing: Confirmatory screen for NB1643 cells (AID 1347109).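 Note: plate controls were DMSO for no effect and bortezomib for full effect; nearly all actives have a fitted effect of over 45% in size.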 In outline:
as §2

Experiment [15] is described as follows: qHTS of pediatric cancer cell lines to identify multiple opportunities for drug repurposing: Confirmatory screen for A673 cells (AID 1347110).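 Note: potency is the fitted concentration of half-maximal effect; cells exposed to compound for 48 h before the viability read; nearly all actives have a fitted effect of over 65% in size.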 In outline:
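A673 cells at 500-1,000 cells/well were dosed 5 h after plating, in dilution series up to 46 uM final; primary runs used 8 or 11 points and confirmatory runs used 11 points. Viability was read by CellTiter-Glo luminescence after 48 h, against DMSO and 2.3 uM bortezomib controls.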

Experiment [16] is described as follows: qHTS of pediatric cancer cell lines to identify multiple opportunities for drug repurposing: Confirmatory screen for SK-N-MC cells (AID 1347111).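 Note: potency is the fitted concentration of half-maximal effect; cells exposed to compound for 48 h before the readout; nearly all actives have a fitted effect of over 70% in size.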 The settings on record: SK-N-MC cell viability. In outline:
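Metabolically active cells were quantified by ATP-dependent luminescence (CellTiter-Glo, 15 min at room temperature) following 48 h treatment. Cells had been plated at 500-1,000 per well and settled for 5 h beforehand.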

Experiment [17] can be described thus: qHTS of pediatric cancer cell lines to identify multiple opportunities for drug repurposing: Confirmatory screen for BT-12 cells (AID 1347112). Note: % is set by controls: 0 for no effect and ±100 for the full control effect; nearly all actives have a fitted effect of over 55% in size. The method in brief:
as §2

Experiment [18] can be described thus: qHTS of pediatric cancer cell lines to identify multiple opportunities for drug repurposing: Confirmatory screen for LAN-5 cells (AID 1347113). Note: % is set by controls: 0 for no effect and ±100 for the full control effect; nearly all actives have a fitted effect of over 65% in size. In outline:
as §2

Experiment [19] in a line: qHTS of pediatric cancer cell lines to identify multiple opportunities for drug repurposing: Confirmatory screen for DAOY cells (AID 1347114). The method in brief:
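Viability measured as metabolically active cells via CellTiter-Glo luminescence following 48 hours of compound exposure, 11-point dilutions in confirmatory testing. 500-1,000 cells/well plated 5 hours before dosing; controls were DMSO and 2.3 µM bortezomib.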

Experiment [20] is described as follows: qHTS of pediatric cancer cell lines to identify multiple opportunities for drug repurposing: Confirmatory screen for NB-EBc1 cells (AID 1347115).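 Note: cells exposed to compound for 48 h before the viability read; % is set by controls: 0 for no effect and ±100 for the full control effect; nearly all actives have a fitted effect of over 45% in size.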 In outline:
as §2

Each structure is given as a SMILES string. Records with an inconclusive call do not appear. Values without a mark were called inactive. The source made the active and inactive calls. Calls come from the whole dose curve; as a rule, active = well fitted curve in the direction sought with a large enough effect; inconclusive = small, poorly fitted or top-dose-only effect, or another doubt; inactive = no such curve, though single readings can be large; an effect the other way counts as inactive or inconclusive.

Regarding `CC(C(=O)O)c1ccc(CC2CCCC2=O)cc1` (stereo unspecified), the Potency result in experiment [1], in experiment [2], in [3], in [4], in experiment [5] and in [6] was “inactive” in each case. Also, the Potency result in [7], in [8], in [10] and in experiment [11] was “inactive” throughout. The call in [9] was inactive.
In the case of `CN1CCN(CC(=O)N2c3ccccc3C(=O)Nc3cccnc32)CC1`, the activity change, negative = cytotoxic in [1] was -2.29% [at 4.84 µM]; in [12], 4.46% [at 6 µM]; in experiment [2] it was 9.59% [at 4.84 µM]; in experiment [3] it was 10.3% [at 4.84 µM]; in experiment [4], 5.59% [at 6.03 µM]; in experiment [5], 9.39% [at 4.84 µM]. The activity change, negative = cytotoxic in [7] was 6.71% [at 4.84 µM]; in experiment [8], 3.64% [at 4.84 µM]; in [9], 2.83% [at 4.84 µM]; in [10] it was 18% [at 4.84 µM]; in experiment [11] it was 19.3% [at 4.84 µM].
For the compound `FC(F)(F)c1ccccc1-n1ccnc1`, the Potency entry in [13], in experiment [2], in experiment [4], in experiment [5], in experiment [6] and in experiment [7] was “inactive” in each case. Moreover, the Potency result in [8], in experiment [10] and in experiment [11] was “inactive” in each case. In addition, in experiment [9], the compound was called inactive.
Turning to `Cc1nc2ccccn2c(=O)c1CCN1CCC(C(=O)c2ccc(F)cc2)CC1`, the Potency result in experiment [13], in [2], in experiment [3], in experiment [5], in experiment [7] and in experiment [8] was “inactive” in each case. The Potency result in experiment [10] and in experiment [11] was “inactive” each time. Besides, the compound was called inactive in [9].
Turning to `NS(=O)(=O)c1cc2c(cc1Cl)NC(C1CC3C=CC1C3)NS2(=O)=O` (stereo unspecified), the Potency result in experiment [1], in experiment [2], in [3], in experiment [4], in [5] and in experiment [6] was “inactive” in each case. Also, the Potency result in [7], in experiment [8], in experiment [10] and in experiment [11] was “inactive” each time. Further, the outcome in experiment [9] was inactive.
`CCOC(=O)c1cnc2c(cnn2CC)c1NN=C(C)C`: the Potency result in experiment [13], in experiment [2], in [3], in [4], in [5] and in experiment [7] was “inactive” throughout. For the same compound, the Potency entry in [8], in [10] and in [11] was “inactive” in each case. In [9], the result was inactive.
For `Brc1c(NC2=NCCN2)ccc2nccnc12`, the Potency entry in [13], in experiment [2], in experiment [3], in [4], in [5] and in experiment [7] was “inactive” each time. Also, the Potency entry in experiment [8], in [10] and in [11] was “inactive” in each case.
Turning to `CCN(CC)CCCN(c1ccccc1)C1Cc2ccccc2C1`, the Potency entry in [13], in experiment [2], in [5], in experiment [8], in experiment [10] and in [11] was “inactive” throughout. In [9], the call was inactive.
Take `CC(C)(C)c1ccc(C(=O)CCCN2CCC(OC(c3ccccc3)c3ccccc3)CC2)cc1`: the figures for the Potency in [1], in [4] and in experiment [7] were 26.6 µM (active), 19.5 µM (active) and 21.1 µM (active), respectively. Besides, the Potency entry in experiment [12] is “inactive”.
Regarding `CCCCNc1ccc(C(=O)OCCN(C)C)cc1`, the Potency result in experiment [1], in experiment [12], in experiment [2], in experiment [3], in experiment [4] and in experiment [5] was “inactive” throughout. For the same compound, the Potency entry in experiment [7], in experiment [8], in experiment [10] and in experiment [11] was “inactive” each time. For the same compound, the outcome in [9] was inactive.
Consider `NC(=O)c1cn(Cc2c(F)cccc2F)nn1`, for which the Potency entry in [1], in [12], in experiment [2], in experiment [3], in experiment [4] and in experiment [5] was “inactive” each time. The Potency entry in experiment [7], in experiment [8], in experiment [10] and in experiment [11] was “inactive” throughout. In [9], the compound was called inactive.
For the compound `CC(=O)OC(C)C[N+](C)(C)C` (stereo unspecified), the Potency entry in experiment [1], in experiment [12], in [2], in experiment [4], in [5] and in experiment [7] was “inactive” each time. Further, the Potency result in experiment [10] and in experiment [11] was “inactive” throughout. Moreover, in experiment [9], the outcome was inactive.
Turning to `C[C@]12CC[C@@H]3c4ccc(O)cc4C[C@@H](CCCCCCCCCS(=O)CCCC(F)(F)C(F)(F)F)[C@H]3[C@@H]1CC[C@@H]2O` (stereo partly specified), the Potency result in experiment [13], in experiment [2], in experiment [3], in experiment [4], in experiment [5] and in [7] was “inactive” each time. The Potency entry in experiment [8], in experiment [10], in experiment [11], in [14], in experiment [17] and in [18] was “inactive” each time. In addition, the Potency entry in experiment [19] and in [20] was “inactive” each time. The call in [9] was inactive. Also, the results for the Potency in experiment [15] and in experiment [16] were 11.7 µM (active) and 2.61 µM (active), respectively.
With `CCN1CCc2nc(N)oc2CC1`, the Potency entry in experiment [1], in experiment [12], in experiment [2], in [3], in experiment [4] and in experiment [5] was “inactive” throughout. Also, the Potency entry in experiment [6], in experiment [7], in experiment [8], in [10] and in experiment [11] was “inactive” each time. Also, the compound was called inactive in experiment [9].
As for `COC(=O)[C@H]1[C@H]2C[C@@H]3c4[nH]c5cc(OC)ccc5c4CCN3C[C@H]2C[C@@H](OC(=O)c2cc(OC)c(OC)c(OC)c2)[C@@H]1OC`, the Potency result in experiment [13], in [2], in [3], in experiment [5] and in experiment [10] was “inactive” in each case.
Regarding `CN(C)[C@@H]1C(=O)C(C(N)=O)=C(O)[C@@]2(O)C(=O)C3=C(O)c4c(O)ccc(Cl)c4[C@@H](O)[C@H]3C[C@@H]12`, the Potency result in experiment [13], in [2], in [5], in experiment [7], in experiment [8] and in experiment [10] was “inactive” throughout. In experiment [11], the Potency entry was “inactive”. In experiment [9], the compound was called inactive.
In the case of `CC(C)NNC(=O)c1ccncc1`, the Potency result in [1], in [12], in experiment [2], in experiment [3], in experiment [4] and in experiment [5] was “inactive” each time. Moreover, the Potency entry in [7], in experiment [8], in [10] and in experiment [11] was “inactive” each time. For the same compound, the compound was called inactive in experiment [9].
For `COc1ccc2c(c1OC)C(=O)O[C@@H]2[C@H]1c2c(cc3c(c2OC)OCO3)CCN1C`, the Potency entry in [13], in experiment [2], in experiment [5], in [6], in [7] and in [8] was “inactive” throughout. The Potency result in experiment [10] and in [11] was “inactive” in each case. The compound was classed as inactive in experiment [9].
In the case of `NC(N)=NC(=O)Cc1c(Cl)cccc1Cl`, the Potency entry in experiment [1], in [12], in experiment [2], in experiment [3], in experiment [5] and in experiment [7] was “inactive” in each case. Also, the Potency entry in experiment [8], in experiment [10] and in experiment [11] was “inactive” in each case. In addition, in [9], the outcome was inactive.
Take `COCCc1ccc(OCC(O)CNC(C)C)cc1` (stereo unspecified): the Potency result in experiment [1], in experiment [12], in experiment [2], in [3], in experiment [4] and in [5] was “inactive” throughout. Besides, the Potency entry in experiment [6], in experiment [7], in experiment [8], in experiment [10] and in [11] was “inactive” in each case. In experiment [9], the compound was classed as inactive.
As to `Cc1ccc(S(=O)(=O)NC(=O)NN2CCCCCC2)cc1`, the Potency entry in experiment [13], in experiment [2], in experiment [3], in experiment [4], in experiment [5] and in experiment [7] was “inactive” in each case. Also, the Potency entry in [8], in experiment [10] and in experiment [11] was “inactive” each time.
